Measurements reported in PubChem BioAssay (NCI).
The panel holds about 79,000 compounds, 15% with a hit somewhere; the sample as a whole holds those more often. Unmarked numbers belong to inactive results. The source made the active and inactive calls. Rule as the data show it: active = growth inhibition above about 70%; inactive = the rest.

Assays:
[1] = NCI Yeast Anticancer Drug Screen. Data for the rad50 strain (AID 155);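 also: 0% = growth of vehicle-only cultures of the same strain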; conditions: S. cerevisiae rad50 strain growth inhibition, stronger effect = higher value
Summary of the method: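 Vehicle-treated cultures provide the reference for the growth inhibition reported for compound-exposed, repair-deficient yeast.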

[2] = NCI Yeast Anticancer Drug Screen. Data for the mec2-1 strain (AID 157); conditions: S. cerevisiae mec2-1 strain, stronger effect = higher value
Summary of the method: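 Growth inhibition is read against vehicle-treated controls after compound exposure of the mec2-1 yeast strain, which is defective in DNA damage repair or cell cycle control.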

[3] = NCI Yeast Anticancer Drug Screen. Data for the sgs1 mgt1 strain (AID 161);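 also: 0% = growth of cultures given vehicle only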; conditions: S. cerevisiae sgs1 mgt1 strain, stronger effect = higher value
Summary of the method: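 Yeast cells carrying a defined DNA-repair defect were exposed to test compounds. Growth inhibition was measured relative to vehicle-treated controls.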

[4] = NCI Yeast Anticancer Drug Screen. Data for the cln2 rad14 strain (AID 165);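 also: 0% = growth equal to vehicle treated cultures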; conditions: S. cerevisiae cln2 rad14 strain, stronger effect = higher value
Summary of the method: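 Growth inhibition, relative to vehicle-treated controls, is the read-out. The test organism is a yeast strain with defined genetic alterations, cln2 rad14.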

[5] = NCI Yeast Anticancer Drug Screen. Data for the bub3 strain (AID 167); conditions: S. cerevisiae bub3 mutant strain, stronger effect = higher value
Summary of the method: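 Mutant yeast screening strain plus compound; vehicle-treated cultures serve as the 0% inhibition reference.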

[6] = NCI Yeast Anticancer Drug Screen. Data for the mlh1 rad18 strain (AID 175); conditions: S. cerevisiae mlh1 rad18 strain growth inhibition, stronger effect = higher value
Summary of the method: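 Cells of a genetically altered yeast strain, deficient in DNA damage repair, were treated with compound. Their growth was then compared with that of vehicle-treated cultures to give inhibition.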

[7] = at 5.0 µM (retest, dose inferred, filed as 0.5)
[8] = at 50.0 µM (retest, dose inferred, filed as 5.0)

SMILES	growth inhibition [1, 7]	growth inhibition [1, 8]	growth inhibition ([1]; at 50.0 µM)	growth inhibition [2, 7]	growth inhibition [2, 8]	growth inhibition ([2]; at 50.0 µM)	growth inhibition [3, 7]	growth inhibition [3, 8]	growth inhibition ([3]; at 50.0 µM)	growth inhibition [4, 7]	growth inhibition [4, 8]	growth inhibition ([4]; at 50.0 µM)	growth inhibition [5, 7]	growth inhibition [5, 8]	growth inhibition ([5]; at 50.0 µM)	growth inhibition [6, 7]	growth inhibition [6, 8]	growth inhibition ([6]; at 50.0 µM)
Cc1ccc2nc(CC(=O)c3cccnc3)c(CC(=O)c3cccnc3)nc2c1	7%	95% (active)	76.3% (active)	12%	94% (active)	63.2%	-1%	87% (active)	66.7%	14%	96% (active)	76.3% (active)	8%	93% (active)	60.7%	1%	91% (active)	60.5%
CC(C)(C)NCc1cc(Nc2ccnc3cc(Cl)ccc23)cc(-c2ccc(Cl)cc2)c1O	-6%	19%	14.7%	-4%	17%	-16.1%	-5%	-15%	-9.6%	-2%	18%	68.5%	7%	-8%	2.1%	-1%	22%	20.5%
O=C(Nc1ccc(-c2cn3ccccc3n2)cc1)c1cc(Br)ccc1O	4%	15%	-21.6%	5%	7%	-28.6%	12%	9%	-13.8%	33%	-9%	39.9%	5%	6%	-24.4%	5%	13%	-29.8%
CCC(=O)OC1=C(Br)C(=O)c2ccccc2C1=O	14%	85% (active)	89.6% (active)	17%	94% (active)	57.4%	25%	68%	80.3% (active)	4%	68%	1.15%	18%	96% (active)	18.9%	38%	85% (active)	76.6% (active)
COc1cc(/C=C/C(=N\NC(=O)c2ccccc2)c2sc(Nc3ccc(Cl)c(Cl)c3)nc2C)ccc1O	49%	49%	91.2% (active)	29%	29%	89.8% (active)	52%	52%	89.7% (active)	14%	14%	88.2% (active)	28%	28%	90.5% (active)	30%	30%	88.9% (active)
Cc1nc2c(cnn2C)cc1CCc1ccccc1	2%	16%	14.7%	3%	35%	3.9%	5%	53%	19.6%	12%	50%	25.1%	23%	78% (active)	76.1% (active)	8%	39%	23.6%
O=C1NC(c2ccccc2)(c2cccs2)C(=O)N1C1c2ccccc2Oc2ccccc21 (configuration not stated)	0%	87% (active)	90.3% (active)	-11%	92% (active)	84.7% (active)	-18%	92% (active)	91% (active)	-7%	84% (active)	84.2% (active)	-5%	91% (active)	86.8% (active)	21%	87% (active)	87.4% (active)
CC(C)CCCC(C)C1CCC2C3CCC4=CC(O)CCC4(C)C3CCC12C (configuration not stated)	-5%	96% (active)	93.8% (active)	1%	94% (active)	90.3% (active)	-2%	92% (active)	93% (active)	-8%	95% (active)	94.3% (active)	-5%	97% (active)	94% (active)	-3%	97% (active)	93.5% (active)
CC(=O)OC1CCC(C(C)(C)C)C(C)C1 (configuration not stated)	3%	43%	11.4%	5%	70% (active)	45.5%	6%	42%	43.4%	2%	68%	9.55%	-4%	67%	32.9%	3%	47%	29.5%
N#COc1ccc(Oc2ccc(OC#N)cc2)cc1	-4%	-3%	-12.9%	-30%	14%	-22.8%	26%	-3%	90.2% (active)	-2%	29%	25.8%	-5%	46%	40%	-12%	-15%	25.3%
CCCc1cc(=O)oc2c3c(c4c(c12)OC(C)(C)CC4)O[C@H](C)[C@H](C)C3=O	-7%	99% (active)	88.5% (active)	-18%	99% (active)	91.6% (active)	-12%	99% (active)	88.2% (active)	-6%	98% (active)	90.3% (active)	-18%	99% (active)	91.1% (active)	-5%	99% (active)	84.7% (active)
O=c1c2c3c(sc2nc2n1N=C(c1ccc(Br)cc1)CS2)CCCC3	1%	-11%	21.2%	-3%	-11%	-0.4%	-5%	-1%	-22.8%	17%	10%	-32.2%	11%	-10%	-24.5%	-10%	-6%	-25.4%
CS(=O)(=O)OCCN(CCOS(C)(=O)=O)c1ccc(C=Nc2ccc3ccccc3c2)cc1	12%	80% (active)	86.7% (active)	47%	55%	73.2% (active)	6%	45%	71.1% (active)	-2%	64%	37.7%	-3%	6%	10.3%	28%	90% (active)	95.3% (active)
Cn1cc(-c2c3c(cc4c2OCO4)OCO3)c2ccccc21	4%	99% (active)	99.2% (active)	-3%	98% (active)	99.2% (active)	2%	99% (active)	99.3% (active)	-9%	96% (active)	98.8% (active)	-2%	99% (active)	99.2% (active)	-1%	99% (active)	99.3% (active)
S=c1[nH]nc(Nc2ccccc2Cl)s1	17%	3%	57.5%	-21%	-8%	32.4%	-4%	15%	79.8% (active)	23%	22%	43.2%	1%	19%	57%	-7%	-8%	47.9%
C/C(=N/O)c1ccc2c(c1)C(C)c1ccccc1-2 (configuration not stated)	-147%	-142%	35.2%	-53%	-54%	45.9%	-59%	-65%	34.5%	-60%	-66%	77.4% (active)	-62%	-54%	78.2% (active)	-113%	-103%	75% (active)
COc1ccc(OC(=O)c2ccccc2)c2c1C(=O)C=CC2=O	5%	38%	92.7% (active)	10%	38%	84.2% (active)	-38%	21%	90.2% (active)	0%	18%	51.5%	-1%	24%	76.8% (active)	9%	24%	67.8%
NC(=S)NNc1c([N+](=O)[O-])cnn(-c2ccccc2)c1=O	18%	30%	3.85%	-28%	3%	3.05%	-27%	-13%	9.7%	-9%	16%	20.3%	-19%	21%	-4.75%	-22%	-25%	71.2% (active)
O=C1CCCC1CN1CCOCC1 (configuration not stated)	5%	97% (active)	75% (active)	-21%	97% (active)	75.7% (active)	-32%	75% (active)	82% (active)	6%	66%	64.4%	-20%	96% (active)	84.5% (active)	-6%	99% (active)	83.5% (active)
